# Data: PubChem BioAssay (NCI)
# The panel holds about 83,000 compounds, 20% with a hit somewhere; the sample as a whole holds those more often.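 The test compound was applied at a single concentration to cells in 96-well plates for 48 hours, and percent growth was recorded.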 Values without a mark were called inactive. Calls of active or inactive are those of the source. The calls were made as follows: active = growth percent below 10; inactive = the rest.
# Tests used:
# Assay in all cases: NCI-60 one-dose screen, 48 h (100 = growth as untreated, 0 = no growth, -100 = all killed)
# Settings in all cases: 10 µM unless noted
# [1] = test system: NCI-H23 lung
# [2] = test system: NCI-H226 lung
# [3] = test system: NCI-H322M lung
# [4] = test system: HOP-62 NSCLC
# [5] = test system: NCI-H460 lung
# [6] = test system: HOP-92 NSCLC
# [7] = test system: NCI-H522 lung
# [8] = test system: A549/ATCC NSCLC
# [9] = test system: 786-0 renal
# [10] = test system: COLO 205 colon
# [11] = test system: DU-145 prostate
# [12] = test system: K-562 leukemia
# [13] = test system: MALME-3M melanoma
# [14] = test system: MDA-MB-231 breast
# [15] = test system: RXF 393 renal
# [16] = test system: SF-268 CNS
# [17] = test system: SF-295 CNS
# [18] = test system: SF-539 CNS
# [19] = test system: M14 melanoma
# [20] = test system: UACC-257 melanoma
Structure (SMILES),growth [1],growth [2],growth [3],growth [4],growth [5],growth [6],growth [7],growth [8],growth [9],growth [10],growth [11],growth [12],growth [13],growth [14],growth [15],growth [16],growth [17],growth [18],growth [19],growth [20]
CCCCCCCOC(C(=O)OCCN(CC)CC)(c1ccccc1)c1ccccc1,87.7%,96.4%,98.7%,89.6%,84.4%,67.6%,73.4%,90.8%,65.8%,95.3%,86.9%,56.6%,100%,82.5%,92.4%,87.9%,123%,96.9%,90.5%,
OCc1ccc2c(c1)OCO2,95.8%,94.6%,104%,93.5%,103%,97.3%,90.8%,92.5%,104%,108%,105%,101%,97.5%,102%,103%,100%,93.8%,96.1%,103%,
COc1cc(/C=C\c2cc(OC)c(OC)c(OC)c2)cc(N/C=C\C(=O)c2cc(OC)c(OC)c(OC)c2)c1OC,29.6%,47.2%,36.8%,13.3%,17.3%,-9.27% (active),6.46% (active),40%,44%,3.1% (active),27.2%,16.2%,25.9%,42.7%,17.4%,41.1%,,-9.74% (active),2.89% (active),68.1%
Nc1cc2nc3ccccc3nc2cc1N,77.3%,85.6%,99.4%,80.4%,95.7%,97.8%,79.8%,80.1%,102%,106%,91.5%,59.8%,122%,86.9%,81.5%,92.4%,89.8%,95.4%,109%,
O=C1CCC2(O)[C@@H]3Cc4ccc(O)c5c4[C@]2(CCN3Cc2ccoc2)C1O5 (some centres not stated),96.7%,89.4%,110%,106%,103%,100%,95.4%,102%,103%,105%,106%,93.9%,96.7%,106%,116%,108%,,97.8%,100%,103%
COc1ccc(/C=C\c2cc(OC)c(OC)c(OC)c2)cc1OCC(=O)Nc1nc2ccc(C(F)(F)F)cc2s1,40.1%,45.8%,64.7%,45.4%,7.6% (active),46.6%,-39.2% (active),27.1%,83.2%,95.3%,0.679% (active),16%,43.8%,12.8%,-4.84% (active),43%,,-18.6% (active),22.3%,50%
CN(C)C(=O)Oc1ccccc1,104%,105%,109%,96.3%,97.5%,101%,112%,103%,107%,112%,108%,111%,109%,115%,122%,,103%,93.7%,103%,98.9%
COC[C@@H]1C[C@@]2(C)[C@@H](CC[C@@H]3[C@@H]2CC[C@@]2(C)[C@H]3CC[C@]2(C)O)CC1=O,108%,106%,105%,107%,101%,100%,73.6%,90.6%,94.9%,109%,102%,85.8%,96.4%,116%,105%,102%,,90.7%,94.5%,83.2%
